Laboratory results taken from PubChem BioAssay (EPA / NIEHS).
Inconclusive results are not listed. The source made the active and inactive calls. Rule for the calls: active = hit-call score of the fitted dose curve at least 0.9, where 1 is the maximum; inconclusive = response in the unintended direction; inactive = score below 0.9.

experiment: ACEA_ER_AUC_viability: ACEA Biosciences xCELLigence Real-Time Cell Analysis on Estrogen Receptor Agonism for Viability (AID 2283782);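 note: continuous compound exposure with impedance area under curve over 80 h; hit means loss of impedance signal meaning reduced cell growth or viability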
Summary of the method: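 T47D cells preconditioned in phenol red-free RPMI with charcoal-stripped FBS, then dosed with 8-point 1:4 series from 100 uM (up to 0.5% DMSO). Impedance monitored up to ~80 h; area-under-curve loss versus DMSO taken as viability.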

Row | SMILES | outcome | AC50
1 | CCOC(=O)CCC(C)=O | inactive | –
2 | O=C=NCc1cccc(CN=C=O)c1 | inactive | –
3 | CC(C)OC(=O)COc1ccc(Cl)cc1Cl | – | 66.8 µM (active)
4 | Cc1cc(=O)[nH]c(C(C)C)n1 | inactive | –
5 | O=C1c2c(O)ccc(Nc3ccc(CCO)cc3)c2C(=O)c2c([N+](=O)[O-])ccc(O)c21 | – | 88.8 µM (active)
6 | Cc1cc(O)c(C(C)(C)C)cc1C(C)(C)C | – | 23.2 µM (active)
7 | CCCC(=O)OCC(COC(=O)CCC)OC(=O)CCC | inactive | –
8 | O=S(=O)(O)CCC(F)(F)C(F)(F)C(F)(F)C(F)(F)F | inactive | –
9 | COc1ccccc1C=O | inactive | –
10 | O=C(O)CCC(F)(F)C(F)(F)C(F)(F)F | inactive | –
11 | C=CC(=O)OCC(F)(F)C(F)(F)C(F)(F)C(F)(F)C(F)(F)C(F)(F)C(F)(F)C(F)F | inactive | –
12 | O=C=Nc1cccc2c(N=C=O)cccc12 | inactive | –
13 | Cc1ccc2c(c1)OCC(=O)CO2 | inactive | –
14 | CC(C)C(=O)OCc1ccccc1 | inactive | –
15 | Cc1cc(C)c(O)c(C(C)(C)C)c1 | – | 90.6 µM (active)
16 | CCCCCCCCCCCCCCCCC | inactive | –
17 | CC(C)(C)C(=O)C1C(=O)c2ccccc2C1=O | – | 88.2 µM (active)
18 | O=C1OC(=O)c2ccc3c4c(ccc1c24)C(=O)OC3=O | inactive | –
19 | OCCCc1cccnc1 | inactive | –
20 | CCc1ccc(C)nc1 | inactive | –
21 | C#CC(O)CCC (centres undefined) | inactive | –
22 | O=C(Cl)c1ccc(Cl)cc1Cl | – | 78.9 µM (active)
23 | CCOC(C=C(C)CCC=C(C)C)OCC | – | 11.3 µM (active)
24 | NCC(F)(F)C(F)(F)C(F)(F)C(F)(F)C(F)(F)C(F)(F)F | inactive | –
